Data as given in PubChem BioAssay (NCI).
Compounds without any hit were thinned out: in the full panel of roughly 83,000, 20% have a hit.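 Growth was measured after 48 h exposure to one concentration of compound in 96-well plates. Values under 10 count as active.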 Unmarked numbers belong to inactive results. Calls of active or inactive are those of the source.

Assays:
Test in all cases: NCI-60 one-dose screen, 48 h (100 = growth as untreated, 0 = no growth, -100 = all killed)
Conditions in all cases: 10 µM
[1] = test system: NCI-H23 lung
[2] = test system: NCI-H226 lung
[3] = test system: NCI-H322M lung
[4] = test system: HOP-62 NSCLC
[5] = test system: NCI-H460 lung
[6] = test system: HOP-92 NSCLC
[7] = test system: NCI-H522 lung
[8] = test system: A549/ATCC NSCLC
[9] = test system: 786-0 renal
[10] = test system: COLO 205 colon
[11] = test system: DU-145 prostate
[12] = test system: K-562 leukemia
[13] = test system: MALME-3M melanoma
[14] = test system: MDA-MB-231 breast
[15] = test system: RXF 393 renal
[16] = test system: SF-268 CNS
[17] = test system: SF-295 CNS
[18] = test system: SF-539 CNS
[19] = test system: UACC-257 melanoma
[20] = test system: M14 melanoma

Row | SMILES | growth [1] | growth [2] | growth [3] | growth [4] | growth [5] | growth [6] | growth [7] | growth [8] | growth [9] | growth [10] | growth [11] | growth [12] | growth [13] | growth [14] | growth [15] [%] | growth [16] | growth [17] | growth [18] | growth [19] | growth [20]
1 | CN1/C(=C\C(I)C(I)C2=[N+](C)c3ccccc3C2(C)C)C(C)(C)c2ccccc21 (configuration not stated) | 3.16% (active) | 16.5% | 20.9% | 5.15% (active) | 4.27% (active) | -25.7% (active) | -14.1% (active) | 11.3% | 23.2% | -20.6% (active) | 25.2% | 7.4% (active) | 10.9% | 12.2% | 36.3 | 24% | -18.2% (active) | 18.6% | -11.8% (active) | 20.3%
2 | C/C(=N/NC(=O)c1sc(=S)n(C)c1N)c1cc2cc(Cl)ccc2o1 | 97.9% | 102% | 88.1% | 96.5% | 89% | 114% | 88.6% | 8.04% (active) | 106% | 104% | 87.2% | 72.8% | 113% | 68.9% |  | 80.2% | 109% | 99.2% | 5.89% (active) | 91.7%
3 | COc1ccc(/C(CS(=O)(=O)c2ccccc2)=N\O)cc1 | 105% | 89.1% | 108% | 109% | 109% | 109% | 97.3% | 92.1% | 104% | 114% | 119% | 103% | 106% | 113% | 92.1 | 115% | 88.5% | 102% | 95.8% | 109%
4 | CC(C)(C)CC(C)(C)c1ccc(O)c(Cc2ccc(Cl)cc2Cl)c1 | -85.9% (active) | -83.8% (active) | -89.6% (active) | -88.4% (active) | -68.1% (active) | -90.6% (active) | -84.7% (active) | -88.5% (active) | -92.8% (active) | -71.4% (active) | -89.2% (active) | -59% (active) | -89.4% (active) | -88.4% (active) |  | -83.6% (active) | -91.6% (active) | -75.5% (active) | -66.1% (active) | -87.9% (active)
5 | COc1cc2ccnc(C=O)c2cc1OC | 83.5% | 101% | 87.5% | 89.7% | 107% | 51.2% | 68.4% | 101% | 99.9% | 92.9% | 69.8% | 31.2% | 58.8% | 75.3% | 67.6 | 92% | 96.5% | 65.6% | 83.2% | 67.8%
6 | O=S(=O)(NCl)c1ccccc1 | 104% | 110% | 88.1% | 110% | 105% | 108% | 99.6% | 94.7% | 95.9% | 113% | 106% | 97.3% | 97.5% | 115% | 109 | 99.9% | 94.3% | 106% | 103% | 107%
7 | Clc1cc(Cl)c(Cl)c(-c2nc(-c3cccnc3)cs2)c1 | 94.8% | 90.9% | 99.2% | 114% | 92.2% | 79.7% | -51% (active) | 78.9% | 99.1% | 57.1% | 37.2% | 12% | 28.6% | 74% |  | 85.8% | 100% | 81.4% | 64.2% | 51.8%
8 | CCC1(C)OC(=O)NC1=O (configuration not stated) | 96% | 93.1% | 105% | 71.1% | 111% | 93.2% | 84.5% | 79.2% | 99.6% | 103% | 111% | 91.7% | 106% | 109% | 121 | 103% | 103% | 99.1% | 90.9% | 97.2%
